# Records with an inconclusive call do not appear. Where a call stands in place of a potency, no number is given. The source made the active and inactive calls. Calls come from the whole dose curve; as a rule, active = well fitted inhibition curve with a large enough effect in the polarisation, with a control signal flat (not every such curve was filed as active); inconclusive = small, poorly fitted or top-dose-only effect, or effect the other way, or a change in a side signal; inactive = no such curve, though single readings can be large or run the other way; the % refers to the polarisation.
# Assay: Confirmation of Inhibitors Targeting the Menin-MLL Interaction in MLL Related Leukemias: Competition With Texas Red Labeled MLL-derived Mutant Peptide
# Details: fluorescence polarization, Texas Red MLL peptide displacement; series mostly up to 94.6 µM
# Outline: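 Hits from the primary screen were retested: compounds were incubated 1 hr at ambient with 200 nM menin, 50 nM Texas Red mutant peptide and 25 nM fluorescein wild-type peptide (Tris pH 7.5, BSA-supplemented buffer), then fluorescence polarization was read.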
# Potency is the fitted concentration of half-maximal effect.
row,Structure (SMILES),Potency
1,Cc1nc(C)c(-c2ccc(SCc3ccccc3F)nn2)s1,inactive
2,Cc1cc2c(N)cccc2nn1,141 µM (active)
3,CC(CC(=O)Nc1nc2ccccc2[nH]1)n1ccnc1 (stereo not given),inactive
4,Cc1ccc(NC(=O)C(C)N2C(=O)c3ccccc3C2=O)c(C)c1 (stereo not given),inactive
5,O=C1Cc2ccccc2Sc2c(OCCN3CCCCC3)cccc21,126 µM (active)
6,CCCNC(=O)c1ccc2c(=O)c(O)c(C)[nH]c2c1,inactive
7,O=C(Cn1nc(-c2ccccc2)ccc1=O)N1CCCCC1,inactive
8,Nc1cccc2c1C(=O)N(C(=O)c1ccco1)C2=O,inactive
9,N#CC1=C(N)OC2=C(C(=O)CC(c3ccco3)C2)C1c1ccc(OCc2c(F)cccc2Cl)cc1 (stereo not given),inactive
10,Cc1ccccc1-c1cncnc1NC1CCNCC1,126 µM (active)
11,CCCCn1c(SCC(=O)NCc2ccc(OC)c(C(=O)O)c2)nc2cc(S(N)(=O)=O)ccc21,inactive
12,c1cc(CN2CCCNCCNCCCNCC2)ccc1CN1CCCNCCNCCCNCC1,22.4 µM (active)
13,Cc1cnc(NC(=O)C2C(=O)c3ccccc3S(=O)(=O)N2C)s1 (stereo not given),inactive
14,Cc1cc2c(c(=O)n1Cc1ccccc1)C1O[C@](c3ccsc3)(Cc3cc(C#N)ccc31)O2,inactive
15,N#Cc1ccc(Cl)cc1NC(=O)CNCc1cccs1,inactive
16,C[C@H](NC(=O)c1cc2c(cn1)[nH]c1ccccc12)C(=O)O,56.4 µM (active)
17,CCc1cc2c(N3CCN(C(=O)c4ccco4)CC3)ncnc2s1,35.5 µM (active)
18,CCCc1nc2c(=O)[nH]c3ccccc3c2o1,inactive
19,COc1ccc(-c2csc(NC(=S)NC(=O)/C=C/c3ccc(C(C)C)cc3)n2)cc1OC,17.8 µM (active)
20,CCCn1c(=O)c(C(=O)Nc2ccccc2C(=O)OCC)c(O)c2ccccc21,inactive
21,COc1ccc(C)cc1N(C(=O)c1snc(C(N)=O)c1N)C(C(=O)NC1CCCC1)c1ccc(F)cc1 (stereo not given),inactive
22,O=C(CN1C(=O)/C(=C/c2cccc(Br)c2)SC1=S)NC1=NCCS1,17.8 µM (active)
23,CN1C[C@@H]2C[C@H]1CN2c1cc2c(cc1F)c(=O)c(C(=O)O)cn2C1CC1,inactive
24,O=C(Nc1cccn(Cc2c(Cl)cccc2Cl)c1=O)c1c(Cl)cccc1Cl,inactive
25,Cc1cc(C)c2c(=O)cc(C(=O)NCc3ccccc3)oc2c1,inactive

row,Structure (SMILES),Potency
1,Cn1c(=O)n(C)c2cc3[nH]cnc3cc21,inactive
2,CCOC(=O)N1CCN(Cc2nnc(-c3ccccc3C)o2)CC1,inactive
3,C[N+]1(CCNC(=O)/C=N/O)CCCCC1,inactive
4,CC1CN(c2c3c(nc4ncnn24)CCCC3)CC(C)O1 (stereo not given),inactive
5,Cc1ccc(NS(=O)(=O)c2csc(C(N)=O)c2)cc1C,inactive
6,CCOC(=O)N1CCN(CCC(=O)c2ccc(Br)cc2)CC1,inactive
7,Cc1cc2[nH]c3c(c[n+](C)c4ccccc34)c2cc1C,56.4 µM (active)
8,O=C(NC1CCN(c2ncccn2)CC1)c1c(F)cccc1F,inactive
9,CCN1C(=O)c2ccccc2S(=O)(=O)c2ccc(C(=O)NCCCN(CC(C)C)CC(C)C)cc21,inactive
10,CN1CCN(CC(=O)c2ccccc2F)CC1,inactive
11,O=C(C1=C(O)C(=O)N(CCN2CCOCC2)C1c1cccc(Br)c1)c1cccs1 (stereo not given),inactive
12,COc1ccc(/C=C(\C#N)C(=O)NCc2ccccc2)cc1,inactive
13,Cc1ccc(C(=O)Sc2cccccc2=O)cc1,inactive
14,CCC[n+]1c2ccccc2cc2ccccc21,31.7 µM (active)
15,Cc1c(C(=O)OCC(=O)Nc2ccc(S(N)(=O)=O)cc2)oc2c1ccc1ccccc12,inactive
16,CCOC(=O)c1cnc2ccc(OC)cc2c1Nc1ccc(N2CCN(C)CC2)cc1,141 µM (active)
17,CCc1ccccc1NC(=O)COc1cccc(-n2cnnn2)c1,inactive
18,COC(=O)c1cc(CNC(=O)CCCSc2ccccc2)ccc1OC,inactive
19,O=[N+]([O-])CC(c1ccccc1)P(=O)(c1ccccc1)c1ccccc1 (stereo not given),inactive
20,CN1CCN(CC(=O)Nc2ccc(S(=O)(=O)N(C)C)cc2)CC1,inactive
21,CCN1C(=O)[C@@H]2C(C(=O)c3cnccn3)=NN[C@@H]2C1=O,inactive
22,CCc1nn(C)c2c(=O)c(=O)c2n(C)[nH]1,inactive
23,COc1ccccc1CNCC(=O)Nc1ccc(C#N)cc1,inactive
24,CN(C)/C=C(/C(=O)c1ccc(Cl)cc1)S(=O)(=O)c1ccc(Cl)cc1,inactive
25,O=C(Cn1c(=O)c2c3c(sc2n(Cc2ccccc2)c1=O)CCCC3)NCCO,inactive

# Reference: PubChem BioAssay AID2782 (National Center for Advancing Translational Sciences (NCATS), 2010)
